Where “and” joins values, the source holds several entries; their conditions need not be identical. Equal entries are not always repeated. Results filed as inconclusive are left out. Calls of active or inactive are those of the source. Rule as the data show it, unless noted: active = inhibition above about 80%; inactive = the rest.
How the values were obtained:
[1] = growth inhibition of DIPG glioma cells, dose response, cell-based, SU-DIPG-XVII, MIPE5.0, CellTiter-Glo, qHTS (AID 1347060; cut-off not given, nearly all actives have AC50 up to about 26 µM;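 as to AC50: cells exposed to compound for 48 hours before viability readout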); details: SU-DIPG-XVII viability, CellTiter-Glo ATP luminescence
[2] = growth inhibition of DIPG glioma cells, dose response, cell-based, JHH-DIPG-1, MIPE4.0, CellTiter-Glo, qHTS (AID 1347062; cut-off not given, nearly all actives have AC50 up to about 27 µM;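 as to AC50: cells exposed to compound for two days before readout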); details: JHH-DIPG-1 viability, CellTiter-Glo ATP luminescence
[3] = growth inhibition of DIPG glioma cells, dose response, cell-based, SU-DIPG-IV, MIPE4.0, CellTiter-Glo, qHTS (AID 1347063; cut-off not given, nearly all actives have AC50 up to about 30 µM;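 also: compound exposure lasted 48 hours before the viability readout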); details: SU-DIPG-IV viability, CellTiter-Glo ATP luminescence
[4] = viability loss in pontine glioma line – cell-based, SU-DIPG-XXV, MIPE5.0, CellTiter-Glo, qHTS, dose response (AID 1347065; cut-off not given, nearly all actives have AC50 up to about 26 µM;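 also: cells exposed to compound for 48 hours before ATP readout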); details: CellTiter-Glo ATP luminescence
[5] = SU-DIPG-VI glioma cell viability, MIPE4.0 library, CellTiter-Glo luminescence, qHTS (AID 1347066; cut-off not given, nearly all actives have AC50 up to about 30 µM;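 also: cells exposed to compound for 48 hours before readout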); details: CellTiter-Glo ATP luminescence
[6] = JHH-DIPG-1 glioma cell viability, MIPE5.0 library, CellTiter-Glo luminescence, qHTS (AID 1347067; cut-off not given, nearly all actives have AC50 up to about 26 µM;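 also: cells exposed to compound for 48 hours before readout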); details: JHH-DIPG-1 glioma viability, CellTiter-Glo ATP luminescence
[7] = modifiers of HSF1 nuclear foci, imaging, Selleck Cancer Library (AID 1347162; in the data active = plate-normalised HSF1 focus index below about 0.46); details: human cells, at 10 µM; SSMD: measured here: HSF1 foci SSMD mean; cell count: measured here: cell number; plate-normalised HSF1 focus index: stronger effect = lower value
[8] = LFS_MB_P medulloblastoma growth inhibition, cell-based, chromothripsis tumors, cisplatin or BGB combos (AID 1671449); details: LFS_MB_P medulloblastoma cells;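 also: cells exposed for 96 hours; 0% = vehicle DMSO and 100% = killing by high DMSO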
[9] = HDN33 neuroblastoma growth inhibition, cell-based, chromothripsis tumors, cisplatin or BGB combos (AID 1671450); details: HDN33 neuroblastoma cells, stronger effect = higher value;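 also: cells exposed to compound for four days; 0% = vehicle DMSO and 100% = cell killing by high DMSO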
[10] = ICB984 medulloblastoma cell growth inhibition, synergistic combos for chromothripsis tumors, cisplatin or BGB combos (AID 1671451; call rule not given here;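 also: cells exposed for 96 hours before readout; 0% = vehicle DMSO and 100% = killing by high DMSO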); details: ICB984 medulloblastoma cells, drug combinations, stronger effect = higher value
[11] = HTB85 osteosarcoma cell growth inhibition, synergistic combos for chromothripsis tumors, BGB or cisplatin IC20 combos (AID 1671453); details: HTB85 osteosarcoma cells, drug combinations, stronger effect = higher value;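 also: cells exposed for 96 hours before readout; 0% = vehicle DMSO and 100% = high DMSO killing control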
[12] = MDA-MB-436 breast carcinoma cell growth inhibition, synergistic combos for chromothripsis tumors, BGB or cisplatin combos (AID 1671458; call rule not given here;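 also: cells exposed for 96 hours; 0% = vehicle DMSO and 100% = killing by high DMSO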); details: MDA-MB-436 breast carcinoma growth inhibition, drug combinations, stronger effect = higher value
[13] = growth inhibition of BT084 medulloblastoma cells, cell-based, ICGC_MB145, cisplatin and BGB IC40 combos (AID 1671461); details: drug combinations, stronger effect = higher value;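 also: cells exposed to drugs for 96 hours; 0% = vehicle DMSO and 100% = high DMSO full killing control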
[14] = SU-DIPG-XXV glioma cell viability, MIPE5.0 library, qHTS (AID 1347068; cut-off not given, nearly all actives have IC50 up to about 30 µM;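 also: cells exposed to compound for 48 hours before viability readout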)
[15] = sensitizers of A549 cells to miR-34 induction, primary screen, imaging, A549 dox-inducible miR-34, nuclei and caspase counts (AID 1347080;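 active = compounds whose cell count with miR-34 switched on is under 0.7 times the count with it off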); details: A549 miR-34 inducible, Hoechst nuclei count, 48 h
[16] = survival rescue of mitochondrial mutant cells in low glucose, primary screen, MELAS cybrids, Rieske KO mouse fibroblasts, CellTiter-Glo (AID 1508586;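 active = mean z-score across replicates of 1.96 or higher in either the MELAS or the Rieske mutant cell line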;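 also: z relative to plate mean and SD of compound and empty wells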)

C[C@]1(c2nc3c(C(N)=O)cccc3[nH]2)CCCN1
outcome [1]: inactive | outcome [2]: inactive | outcome [3]: inactive | outcome [4]: inactive | outcome [5]: inactive | outcome [6]: inactive | SSMD [7]: 0.253 | cell count [7]: 7190 | plate-normalised HSF1 focus index [7]: 1.01 (inactive) | inhibition ([8]; at 0.5 µM, stronger effect = higher value): -27.2% (inactive) and -25.3% (inactive) | inhibition ([8]; measured here: combination with BGB IC20, at 0.005 µM): -35.2% and -15.1% | inhibition ([8]; measured here: combination with BGB IC40, at 0.005 µM): -26.8% and -17.3% | inhibition ([8]; measured here: combination with BGB IC40, at 0.05 µM): -28.3% and -28.8% | inhibition ([8]; measured here: combination with cisplatin, at 0.5 µM, stronger effect = higher value): -54% and -57% | inhibition ([8]; measured here: combination with cisplatin, at 5 µM, stronger effect = higher value): -58.4% and -45% | inhibition ([9]; BGB combo, at 5 µM): -41.3% and 0.864% | inhibition ([9]; at 0.5 µM): -26.5% (inactive) and -7.62% (inactive) | inhibition ([9]; cisplatin combo, at 5 µM): -8.25% and -1.94% | inhibition ([9]; measured here: with BGB IC20 combination, at 0.5 µM): -35.3% and -12.7% | inhibition ([9]; measured here: with cisplatin IC20 combination, at 0.5 µM): -24.4% and -3.22% | inhibition ([9]; single agent, at 5 µM): -21.8% and -0.922% | inhibition ([10]; BGB IC20 combo, at 0.005 µM): -10.4% and 0.353% | inhibition ([10]; BGB IC40 combo, at 0.005 µM): -32.9% and -29.7% | inhibition ([10]; BGB IC40 combo, at 0.05 µM): -67.4% and -16% | inhibition ([10]; at 0.5 µM): -18.7% (inactive) and -15.6% (inactive) | inhibition ([10]; cisplatin combo, at 0.05 µM): -73.4% and -19.3% | inhibition ([10]; cisplatin combo, at 0.5 µM): -14.2% and -3.56% | inhibition ([10]; cisplatin combo, at 5 µM): -53.1% and -59.6% | inhibition ([10]; measured here: 5 uM single agent, at 5 µM): -10.3% and -11.7% | inhibition ([11]; at 0.5 µM): -20.2% (inactive) and -2.71% (inactive) | inhibition ([11]; measured here: with BGB IC20, at 0.5 µM): -24.9% and -6.8% | inhibition ([11]; measured here: with BGB IC20, at 5 µM): -10.1% and -13% | inhibition ([11]; measured here: with cisplatin IC20, at 0.5 µM): -31.1% and -8.43% | inhibition ([11]; measured here: with cisplatin IC20, at 5 µM): -30% and -31.9% | inhibition ([11]; single agent, at 5 µM): -4.02% and -2.12% | inhibition ([12]; at 0.5 µM): -1.32% (inactive) and -13.2% (inactive) | inhibition ([12]; measured here: BGB combination, at 0.5 µM): -3.82% and -21.5% | inhibition ([12]; measured here: BGB combination, at 5 µM): -15.2% and -14.8% | inhibition ([12]; measured here: cisplatin combination, at 0.5 µM): -9.15% and -22.2% | inhibition ([12]; measured here: cisplatin combination, at 5 µM): 7.37% and -17% | inhibition ([13]; at 0.5 µM): -14.1% (inactive) and -22% (inactive) | inhibition ([13]; cisplatin combination, at 0.5 µM): -37.9% and -21.6% | inhibition ([13]; cisplatin combination, at 5 µM): 2.98% and -9.14% | inhibition ([13]; measured here: BGB IC40 combination 0.05 uM, at 0.05 µM): 13.6% and 2.76% | inhibition ([13]; single agent, at 5 µM): -8.42% and -18.5%

CC(C)c1cnn2c(NCc3ccccc3)cc(NCCCCCCN)nc12
AC50 [1]: 18.6 µM (active) | AC50 [2]: 20.9 µM (active) | AC50 [3]: 18.7 µM (active) | AC50 [4]: 18.6 µM (active) | AC50 [5]: 23.5 µM (active) | AC50 [6]: 26.3 µM (active) | IC50 [14]: 23.5 µM (active) | fold change ([15]; stronger effect = lower value, cell number ratio, induced over uninduced): 0.98 (inactive) | fold change ([15]; measured here: relative caspase fold change +Dox/-Dox): 0.679 | cell count ([15]; measured here: total cells with miR-34 induction, stronger effect = lower value): 7920 | cell count ([15]; measured here: total cells without miR-34 induction): 8080 | z-score ([16]; MELAS cybrid survival, CellTiter-Glo 48 h, stronger effect = higher value): -0.424 (inactive) | z-score ([16]; Rieske KO mouse fibroblast survival, CellTiter-Glo 72 h): -0.75

From PubChem BioAssay
